Laboratory results as given in PubChem BioAssay AID504332 (National Center for Advancing Translational Sciences (NCATS), 2011).
Among all 350,000 compounds or so, about 31,000 (8.9%) were called active. Inconclusive results (about 15%) are left out. What follows is part of a selection rich in actives, with near analogues and random picks from the rest. Values without a mark were called inactive. The call rests on the fitted dose curve; in most records, active means well fitted inhibition curve with a large enough effect; inconclusive means small, poorly fitted or top-dose-only effect; inactive means no such curve, though single readings can be large or run the other way.

biological target: Histone-lysine N-methyltransferase EHMT2 (Homo sapiens) (UniProt Q96KQ7); assay: qHTS Assay for Inhibitors of Histone Lysine Methyltransferase G9a; details: G9a H3K9 monomethylation, AlphaScreen, 2 h; series mostly up to 59 µM; activity, negative = inhibition: at the top concentration; further: nearly all actives have a fitted effect of over 75% in size
Sequence (Q96KQ7 913-1193 limits assumed): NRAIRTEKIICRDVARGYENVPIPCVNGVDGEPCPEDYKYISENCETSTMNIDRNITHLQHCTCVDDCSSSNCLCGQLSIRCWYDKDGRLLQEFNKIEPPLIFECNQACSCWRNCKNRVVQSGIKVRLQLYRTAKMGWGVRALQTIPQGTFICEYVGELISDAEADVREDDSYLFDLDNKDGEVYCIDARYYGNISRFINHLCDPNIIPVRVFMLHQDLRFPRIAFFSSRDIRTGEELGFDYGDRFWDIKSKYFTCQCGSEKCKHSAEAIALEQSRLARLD
How it was run: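 AlphaScreen read-out: biotin-H3K9 peptide (500 nM) methylation by 20 nM enzyme with 20 uM SAM, 2 h at room temperature after 15 min compound preincubation; anti-monomethyl H3K9 antibody plus donor/acceptor beads, 10 min dark.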
On the % scale 0 is the no-effect control and ±100 the full control effect; potency means the concentration at half of the fitted maximal effect.

Row | SMILES | activity, negative = inhibition | Potency
1 | C=CCn1c(CCNC(=O)c2cccs2)n[nH]c1=S | – | 11.2 µM (active)
2 | COc1cc(OC)c(C(=O)Nc2ccccc2-c2ccccc2)cc1OC | -48.3% [at 102 µM] | –
3 | Cc1ccc(NC(=O)c2cc(S(=O)(=O)NCCC3=CCCCC3)ccc2F)cc1C | 11.5% | –
4 | COc1ccc(-c2cn3c(n2)sc2cc(C(=O)Nc4ccccc4F)ccc23)cc1 | 5.43% | –
5 | CCc1ccccc1NC(=O)CSc1nc(C)c(C(=O)Nc2ccccc2)c(-c2ccc(Cl)cc2)c1C#N | 24.8% | –
6 | Cc1oc2c(c1C(=O)N1CCOCC1)C(=O)c1ccccc1C2=O | -50.2% | –
7 | CN1CCN(NC(=O)Nc2ccc(Br)cc2)CC1 | 10.4% [at 102 µM] | –
8 | Cc1ccc(CN2CCN(c3ncccn3)CC2)c(C)c1 | – | 10 µM (active)
9 | Cn1c2ccccc2c2cc(/C=C(\NC(=O)c3ccccc3)C(=O)NCC(=O)O)ccc21 | – | 50.1 µM (active)
10 | Cc1ccc(S(=O)(=O)N2CCCC(C(=O)N3CCN(C)CC3)C2)cc1 (stereo not given) | – | 10 µM (active)
11 | O=C(COC(=O)CCc1ccc(S(=O)(=O)N2CCOCC2)cc1)Nc1cccc(Cl)c1 | 3.71% [at 102 µM] | –
12 | CCSc1nc(C)c(CCOc2cccc(C)c2)c(=O)[nH]1 | -3.47% | –
13 | CCc1cccc(NC(=O)c2cc(-c3ccccc3)n[nH]2)c1 | -26.5% | –
14 | CC1CCCCC1NC(=O)CSc1nnc(-c2ccncc2)n1CCCN(C)C (stereo not given) | – | 3.98 µM (active)
15 | COc1ccc(C)cc1NC(=O)CCS(=O)(=O)c1cccc2nonc12 | -1.53% [at 102 µM] | –
16 | COC(=O)c1cc(C)sc1NC(=O)CC1Nc2ccccc2NC1=O (stereo not given) | – | 50.1 µM (active)
17 | COc1cccc(N2CC(C(=O)NCc3n[nH]c(=O)c4ccccc34)CC2=O)c1 (stereo not given) | -7.83% [at 2.33 µM] | –
18 | CCCc1cc(=O)[nH]c(SCC(=O)c2c(N)n(CC(C)C)c(=O)n(C)c2=O)n1 | -10.6% [at 102 µM] | –
19 | CCOC(=O)Cc1csc(SCC(=O)Nc2ccc(C)cc2F)n1 | 25.5% [at 102 µM] | –
20 | O=C1C=C(c2ccnc3cc(Cl)ccc23)C[C@@H](c2ccc3c(c2)OCO3)C1 | -18.7% [at 0.501 µM] | –
21 | O=C(NCCCc1ccccc1)C1CCC(=O)N(CCc2ccc(Cl)cc2)C1 (stereo not given) | -2.97% [at 12.7 µM] | –
22 | O=C(Cn1nnc2ccccc2c1=O)NCc1ccc(Cl)cc1 | 13.5% [at 102 µM] | –
23 | O=C1CCCC2=C1C(c1ccccc1)n1c(s/c(=C/c3cccc(F)c3)c1=O)=N2 (stereo not given) | – | 10 µM (active)
24 | COc1ccccc1N1CCN(C(=O)c2ccc(NC3=NC4CS(=O)(=O)CC4S3)cc2)CC1 (stereo not given) | 18.8% [at 102 µM] | –

Row | SMILES | activity, negative = inhibition | Potency
25 | O=C(Nc1ncccc1O)c1ccc(S(=O)(=O)N2CCCCCC2)cc1 | 5.43% [at 102 µM] | –
26 | O=C(Nc1cccc(Cl)c1N1CCOCC1)c1ccc2c(c1)OCCO2 | -12% [at 102 µM] | –
27 | Cc1ccc(CN2CC(C(=O)NNC(=O)Cn3ccc(C(F)(F)F)n3)CC2=O)cc1 (stereo not given) | -2.67% [at 12.7 µM] | –
28 | CCOc1ccc(N2C(=O)/C(=C/c3ccc(C)o3)N(C)C2=S)cc1 | – | 3.55 µM (active)
29 | COc1ccc([C@@H]2[C@@H]3C(=O)N(C(C)(C)C)C(=O)[C@@H]3[C@]3(Cc4ccccc4)C(=O)N(c4cccc(Br)c4)C(=O)N23)cc1 | -84.6% [at 2.33 µM] | –
30 | CCOC(=O)c1sc2nc(C)[nH]c(=O)c2c1C | 14.5% | –
31 | CCc1ccccc1NC(=O)c1ccc2nc(CCc3ccccc3)oc2c1 | -8.22% | –
32 | CCOc1ccc(Nc2oc(/C=C/c3ccc(F)cc3)nc2C#N)cc1 | -0.0635% | –
33 | Cc1cccc(NC(=O)c2cc3c(C)nn(-c4ccccc4)c3s2)c1 | -1.38% | –
34 | Cc1ccc(CC(=O)N(C)CC(=O)N(CC(C)C)c2c(N)n(CC(C)C)c(=O)[nH]c2=O)cc1C | 10.8% [at 2.33 µM] | –
35 | OCCN(Cc1ccccc1)Cc1ccc(Cl)cc1 | – | 22.4 µM (active)
36 | COc1ccc(N2C(=O)CC(SC(C)C)C2=O)cc1 (stereo not given) | -27.2% [at 102 µM] | –
37 | COc1ccc(/C(O)=C2/C(=O)C(=O)N(CCCN(C)C)C2c2ccccc2)cc1OC (stereo not given) | 20.6% | –
38 | CC(C)(C)c1ccc(C(=O)NCCC(=O)NCc2ccco2)cc1 | – | 44.7 µM (active)
39 | O=S(=O)(c1ccc(Cl)cc1)c1nc(-c2ccco2)oc1N1CCCCC1 | 32.5% [at 12.7 µM] | –
40 | CN1CCN(c2ccc(NC(=O)c3ccccc3)cc2)CC1 | -20.6% [at 102 µM] | –
41 | Cn1c(=O)[nH]c(=O)c2c1nc(NCCc1ccccc1)n2Cc1ccc(F)cc1 | 7.33% | –
42 | O=C(C1CCN(Cc2ccc(Cl)cc2)CC1)N1CCN(Cc2ccc3c(c2)OCO3)CC1 | – | 8.91 µM (active)
43 | CCOC(=O)c1cccc(NC(=O)c2cc(CN3CCCC3)on2)c1 | 2.39% | –
44 | Cc1ccccc1CN1CCC(CNC(=O)c2cc3ccc4cccnc4c3[nH]2)CC1 | – | inactive
45 | CCOc1ccc(NC(=O)c2nc(SCC)ncc2Cl)cc1 | -3.51% [at 102 µM] | –
46 | COC(=O)c1cn(C)c2ccc(S(=O)(=O)N3CC(C)CC(C)C3)cc2c1=O (stereo not given) | – | 56.2 µM (active)
47 | CCOc1ccc(C(=O)NCC(=O)N2CCCCCCC2)cc1OCC | 8% [at 0.501 µM] | –
48 | Cc1cc(C(=O)NNC(=O)c2cccc(S(=O)(=O)N3CCOCC3)c2)c2ccccc2n1 | 8.08% [at 102 µM] | –

Row | SMILES | activity, negative = inhibition | Potency
49 | CCS(=O)(=O)c1ncc(N(Cc2ccc(F)cc2)Cc2ccco2)c(C(=O)Nc2cc(C)ccc2C)n1 | 3.17% | –
50 | Cc1ccc(-n2c(-c3ccc(Cl)cc3)n[nH]c2=S)cc1 | – | 1.41 µM (active)
51 | CN(C)C(CNC(=O)c1ccc(OCc2cn3ccccc3n2)cc1)c1ccco1 (stereo not given) | -7.88% | –
52 | Cc1ccc(-c2cnc(NC(=O)CCC(=O)N(C)Cc3ccccc3)n2C)cc1 | -4.41% [at 12.7 µM] | –
53 | COc1ccc(CCN(Cc2cc3cccc(C)c3[nH]c2=O)C(=O)N2CCCC2)cc1OC | -36.8% [at 12.7 µM] | –
54 | Cc1ccc(S(=O)(=O)N2CCCCC2)cc1C(=O)N1CCN(CCO)CC1 | – | 11.2 µM (active)
55 | CCCc1ccc(C(=O)COC(=O)CN2C(=O)NC3(CCCCC3C)C2=O)cc1 (stereo not given) | -4.43% [at 12.7 µM] | –
56 | CCCCCCn1nnc2sc(-c3ccccc3)cc2c1=O | 51.4% | –
57 | Cc1ccc2nc(COc3cccc(NC(=O)Nc4ccc(C)c(Cl)c4)c3)cc(=O)n2c1 | 6.7% | –
58 | COc1ccc(C2C(=O)N(C3CCCCC3)CC(=O)N2Cc2ccccc2Cl)cc1OC (stereo not given) | -2.55% | –
59 | CN(C(=O)COc1ncnc2c1cnn2-c1ccccc1)C1CCCCC1 | 25.1% [at 0.0925 µM] | –
60 | COc1ccc(OC(C)C(=O)NCCc2nc3ccccc3[nH]2)cc1 (stereo not given) | -6.9% [at 102 µM] | –
61 | O=C(c1ccccc1)c1ccc(OC(=O)N2CCCC2)cc1 | -2.47% | –
62 | O=C(c1ccccc1)N1CCN(c2ccc([N+](=O)[O-])c(NCc3ccco3)c2)CC1 | 44.5% [at 0.501 µM] | –
63 | FC(F)(F)c1ccc2c3n(nc2c1)CCN=C3c1ccc(Cl)cc1 | 23% [at 2.33 µM] | –
64 | O=C(Nc1ccc(F)cc1)c1cc2c(s1)CCCC2 | 45% [at 102 µM] | –
65 | O=C(Nc1ncccc1O)c1ccc(S(=O)(=O)N2CCCC2)cc1 | 6.98% [at 12.7 µM] | –
66 | O=C(/C=C/c1ccccc1)N/C(=C/c1ccccc1)C(=O)Nc1ccccc1O | -41.1% [at 102 µM] | –
67 | CCOc1ccc(C2C(=O)N(C3CCCCC3)CC(=O)N2CCC2=CCCCC2)cc1OC (stereo not given) | -15.8% | –
68 | O=c1oc(/C=C/c2ccccc2)nc2ccccc12 | 15% [at 102 µM] | –
69 | COc1ccc2[nH]c3ccc(OC)cc3c2c1 | – | 50.1 µM (active)
70 | COc1ccc(C2(C)ON(c3ccccc3C(F)(F)F)C2=O)cc1 (stereo not given) | 1.68% [at 2.33 µM] | –
71 | COc1ccc(Nc2nnc(C)c3ccccc23)cc1 | -4.39% [at 102 µM] | –
72 | CCCOc1ccc(-c2cccc(NS(=O)(=O)c3ccccc3)c2)nn1 | -0.99% | –

Row | SMILES | activity, negative = inhibition | Potency
73 | COc1ccc(/C=C(\C#N)c2c[nH]c3ccccc23)cc1 | – | 39.8 µM (active)
74 | COc1ccc(OC)c(CCNC(=O)CCn2ccc3cc(S(=O)(=O)N4CCCC4)ccc32)c1 | 21.9% | –
75 | O=C1CC2(CCN(C(=O)COc3ccc(F)cc3)CC2)Oc2ccccc21 | -12.9% [at 102 µM] | –
76 | Cc1ccc(-n2ncc3c(=O)n(Cc4cccc(C(F)(F)F)c4)cnc32)cc1C | 4.7% | –
77 | CCOC(=O)N1CCN(C(=O)c2n[nH]c(=O)c3ccccc23)CC1 | 8.06% [at 12.7 µM] | –
78 | CN(C)/N=C/c1cc(Cl)cc([N+](=O)[O-])c1O | -14.3% | –
79 | CCOc1cc(/C=C/C(=O)OCC(=O)NCCN2C(=O)CSC2=O)ccc1OCC(C)C | 17.6% [at 12.7 µM] | –
80 | Cc1nc2cc(C(F)(F)F)ccc2n1CCNc1nc(-c2cc(Cl)c(N)c(Cl)c2)cs1 | – | 39.8 µM (active)
81 | COc1ccc(OC)c(NC(=O)CN2CCCN(Cc3cc(C)ccc3C)S2(=O)=O)c1 | 0.769% | –
82 | Cc1ccc(N=C2SCCCN2C(=O)c2cccc(N3C(=O)CCC3=O)c2)cc1Cl | 10.1% [at 0.501 µM] | –
83 | Cc1ccc(Cn2c(CCCNC(=O)C3CCCCC3)nc3ccccc32)cc1 | -38.9% | –
84 | COc1ccc(C(=O)N2CCN(c3ccc(C(C)=O)cc3F)CC2)cc1S(=O)(=O)NC1CC1 | 15.5% [at 2.33 µM] | –
85 | COc1ccc(-n2nc(C(=O)NCC(=O)N3CCN(c4ccccc4OC)CC3)c3ccccc3c2=O)c(OC)c1 | -74.2% [at 102 µM] | –
86 | CCOC(=O)c1sc(NC(=O)C2CSC3(C)CCC(=O)N23)nc1C (stereo not given) | 20.6% [at 12.7 µM] | –
87 | O=C1CC(c2cccc(F)c2)C2=C(CCCC2=O)N1 (stereo not given) | 24.3% | –
88 | COc1ccc(CCNc2ncnc3c2cnn3-c2ccc(C)cc2)cc1 | 5.54% | –
89 | Cc1oc(-c2ccccc2)nc1Cn1c(SCc2cccc(C(F)(F)F)c2)nc2cccnc21 | -29.7% | –
90 | Cc1ccc(COC(=O)CN2C(=O)NC3(CCCC3)C2=O)cc1 | -12.1% [at 12.7 µM] | –
91 | COc1ccccc1/C=C/c1nc(C#N)c(NC(C)c2ccccc2)o1 (stereo not given) | -49.3% | –
92 | Cc1cc(C)cc(C(=O)NCC(=O)OCC(=O)N2CCCCC2)c1 | 14.1% [at 102 µM] | –
93 | COc1ccc(C(=O)NC(=S)NNC(=O)CCc2ccccc2)cc1 | 28.9% [at 0.0925 µM] | –
94 | CCOc1cc2[nH]c(=S)n(Cc3ccc(C(=O)N4CCN(C)CC4)cc3)c(=O)c2cc1OCC | 4.55% [at 102 µM] | –
95 | CCc1cccc(C)c1NC(=O)CSc1nnc(-c2ccco2)n1N | 11.7% [at 0.501 µM] | –
